Source: publication PMC4336329 (PLoS ONE, 2015)
Hit rate of the full screen: of about 310,000 compounds, about 14,000 (4.5%) showed an effect of 50% or more. The effect is printed as a negative number. Many of the other results were omitted from the sample, so strong results are more common in it than they were.

target: human ether-à-go-go-related gene (hERG) potassium channel (human, UniProt Q12809); assay: primary screen, population patch clamp on CHO cells stably expressing hERG; higher = less effect of the substance
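Note: peak tail current of the secondary pulse compared with the same well before compound.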

Chain of human ether-à-go-go-related gene (hERG) potassium channel (Q12809 whole entry, looked up): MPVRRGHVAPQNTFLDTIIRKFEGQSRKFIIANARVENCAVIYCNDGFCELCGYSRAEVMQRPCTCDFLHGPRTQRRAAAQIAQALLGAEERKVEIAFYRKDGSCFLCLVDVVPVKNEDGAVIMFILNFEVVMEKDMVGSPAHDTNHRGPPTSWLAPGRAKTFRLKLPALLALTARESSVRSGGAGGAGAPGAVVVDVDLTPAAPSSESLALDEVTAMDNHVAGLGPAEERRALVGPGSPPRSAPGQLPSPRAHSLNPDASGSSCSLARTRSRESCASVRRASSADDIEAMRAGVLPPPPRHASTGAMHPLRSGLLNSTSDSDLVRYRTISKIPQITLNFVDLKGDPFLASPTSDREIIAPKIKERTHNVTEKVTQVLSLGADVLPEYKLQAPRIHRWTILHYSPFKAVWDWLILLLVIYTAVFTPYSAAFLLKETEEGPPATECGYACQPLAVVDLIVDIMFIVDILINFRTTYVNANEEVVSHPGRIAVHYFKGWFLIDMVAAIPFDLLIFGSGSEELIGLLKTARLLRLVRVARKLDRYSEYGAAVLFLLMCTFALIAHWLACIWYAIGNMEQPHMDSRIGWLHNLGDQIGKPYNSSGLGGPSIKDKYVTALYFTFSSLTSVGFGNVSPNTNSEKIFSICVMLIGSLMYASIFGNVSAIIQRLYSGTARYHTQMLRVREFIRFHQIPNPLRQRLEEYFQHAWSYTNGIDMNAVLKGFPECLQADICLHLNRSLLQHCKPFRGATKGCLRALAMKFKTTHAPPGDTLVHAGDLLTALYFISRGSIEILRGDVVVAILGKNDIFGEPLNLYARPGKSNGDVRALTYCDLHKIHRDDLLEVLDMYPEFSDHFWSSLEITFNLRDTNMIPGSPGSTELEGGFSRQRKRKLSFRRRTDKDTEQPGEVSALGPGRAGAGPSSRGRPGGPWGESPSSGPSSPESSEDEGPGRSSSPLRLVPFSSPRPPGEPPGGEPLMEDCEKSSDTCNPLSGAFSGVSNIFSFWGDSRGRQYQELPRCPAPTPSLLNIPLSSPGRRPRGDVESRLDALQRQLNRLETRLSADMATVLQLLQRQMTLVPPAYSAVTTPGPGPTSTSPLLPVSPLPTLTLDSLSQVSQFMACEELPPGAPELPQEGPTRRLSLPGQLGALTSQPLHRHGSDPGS

| SMILES | hERG current change (%, negative = inhibition) at 10uM [%] |
| --- | --- |
| COc1ccc([N+](=O)[O-])cc1NC(=O)C(C)Sc1nc(C)c(C)c(C)n1 (centres unmarked) | -44.4 |
| COc1cc(OC)c(NC(=O)CCCn2c(=O)oc3ccccc32)cc1Cl | 9.61 |
| CC(CCc1ccccc1)OS(N)(=O)=O (centres unmarked) | 8.74 |
| Cc1ccc(OCc2nnc(NC(=O)c3ccco3)s2)cc1 | 6.86 |
| CC(=O)c1ccc2c(c1)OCCOCCOc1ccccc1OCCOCCO2 | -74.4 |
| CCn1cc(CN2CCc3c([nH]c4ccccc34)C2c2cccc(OC)c2OC)c(C)n1 (centres unmarked) | 7.99 |
| Cc1nn(-c2ccc(F)cc2)c(Cl)c1/C=C/C(=O)OCC(=O)Nc1ccc(F)cc1F | 15.5 |
| COc1cccc(CC(=O)N2CCN(c3ccccc3[N+](=O)[O-])CC2)c1 | -21 |
| COC(=O)C1=C(C)NC2=C(C(=O)c3ccccc32)C1c1cccc(OC)c1 (centres unmarked) | 4.97 |
| COC(=O)C1CCN(c2ccc([N+](=O)[O-])cc2)CC1 | -21.7 |
| CCn1c(SCC(=O)N2CCCCC2C)nc2ccsc2c1=O (centres unmarked) | -11.5 |
| CN(C)CC(O)COc1ccc(-c2ccc(C#N)cc2)cc1 (centres unmarked) | -57.5 |
| COc1ccc(S(=O)(=O)N2CCCC(C(=O)NCc3ccccc3)C2)cc1 (centres unmarked) | 23.7 |
| Cc1cccc2sc(N(CCCN(C)C)C(=O)c3ccc4ncsc4c3)nc12 | -45 |
| COc1ccc(CCNC(=O)C2CCN(C(=O)c3ccc(Cl)cc3)CC2)cc1OC | 2.77 |
| Cn1cccc1Cc1nnc(SCC(=O)Nc2nccs2)n1CCc1ccccc1 | -9.58 |
| COc1ccc(Cn2nnnc2C(c2cc3cccc(C)c3[nH]c2=O)N2CCOCC2)cc1 (centres unmarked) | -43.6 |
| CC(=O)c1cccc(OCC(O)CN2CCN(S(=O)(=O)c3c(F)cccc3F)CC2)c1.O=C(O)C(=O)O (centres unmarked) | -31 |
| CCOC(=O)C1(CCc2ccccc2)CCN(Cc2ccc(NC(C)=O)cc2)CC1 | -76.6 |
| Cc1cc(S(=O)(=O)N2CCc3ccccc3C2)ccc1F | 7.2 |
| COc1cc(OC)c(CN2CCC(Cc3ccccc3)CC2)cc1Br | -70.9 |
| CCCn1nc(C(=O)NCC2COc3ccccc3O2)c2ccccc2c1=O (centres unmarked) | -36.2 |

| SMILES | hERG current change (%, negative = inhibition) at 10uM [%] |
| --- | --- |
| N=c1c(S(=O)(=O)c2ccc(Cl)cc2)cc2c(=O)n3ccccc3nc2n1Cc1ccco1 | 13.1 |
| COc1ccc(OC)c(/C=N/n2c(COc3ccccc3)n[nH]c2=S)c1 | 12.2 |
| Cc1cc(-c2ccc(C)c(S(=O)(=O)NCc3cccc(Br)c3)c2)on1 | -22.2 |
| C/C=C(\C)CN1CCN(c2cc(C)ccc2C)CC1 | 6.08 |
| C=CCc1ccc(OCC(O)CN2CCc3ccccc3C2)c(OC)c1.Cl (centres unmarked) | -68.8 |
| CCOC(=O)C(C)Oc1ccc2c(C)cc(=O)oc2c1C(C)=O (centres unmarked) | -13.8 |
| CN(CCCS(=O)(=O)[O-])c1ccc(/C=C/c2ccc3ccccc3[n+]2C)cc1 | 19.6 |
| COc1ccc(OC)c(-c2csc(N(Cc3ccco3)C(=O)c3ccco3)n2)c1 | 7.74 |
| CCOC(=O)C1(Cc2cccc(OC)c2)CCN(C2CCOCC2)CC1 | -68.7 |
| Cc1cc(C)c(NC(=O)CSc2nc3ccccc3c(=O)n2CCCN2CCOCC2)c(C)c1 | -47.6 |
| CCOC(=O)c1nc(C)sc1-c1ccnn1S(=O)(=O)c1ccccc1C(F)(F)F | -25.1 |
| COc1ccccc1CNC(=O)c1oc2ccc(S(=O)(=O)N3CCCC3)cc2c1C | -4.46 |
| O=C(Cn1ncc2c3ccccc3n(Cc3ccccc3)c2c1=O)NC1CCCC1 | 10.1 |
| CCOC(=O)C1(CCCc2ccccc2)CCN(C2CCC2)CC1 | -74.8 |
| O=S1(=O)CCN(OCc2ccc(F)cc2Cl)CC1 | 34.4 |
| Cc1ccc(Nc2nc(N)nc(CN3CCN(Cc4ccccc4)CC3)n2)cc1Cl | -76.4 |
| CC(=O)Nc1ccc(S(=O)(=O)N2CCN(c3nc4ccccc4n3CC(C)C)CC2)cc1 | -30.9 |
| O=C(COc1ccc(-n2cnnn2)cc1)NCCc1ccc(F)cc1 | -51.5 |
| Cc1ccc(F)cc1NC(=O)c1sc2ncn(CC(=O)N3CCN(c4ccccn4)CC3)c(=O)c2c1C | -5.06 |
| CCN1C(=O)[C@H]2[C@@H](c3ccc(C)cc3)N3C(=O)N(c4ccc(C(F)(F)F)cc4)C(=O)[C@@]3(Cc3ccccc3)[C@H]2C1=O | 16.3 |
| O=C(C1CCN(S(=O)(=O)N2CCOCC2)CC1)N1CCOCC1 | -6.69 |
| Cc1cc(C)c(S(=O)(=O)c2ccccc2Cl)c(=O)[nH]1 | 10.7 |
